Results from PubChem BioAssay AID1159580 (chemical genetic matrix, 2015).
Screen size: about 5,500 compounds; about 2,000 (36%) were called active. Roughly 18% stayed inconclusive and do not appear here. Rule as the data show it: active = normalized growth mostly below about 0.91 (no sharp cut-off); inconclusive = no clear call, values can overlap the other calls; inactive = mostly above about 0.92. This is one part of the list.

Experiment: chemical genetic growth profiling, strain panel (AID 1159580);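 also: tested at 20 µM; growth read once vehicle control cultures reached saturation at 30 °C; 1 = growth at the plate median or of vehicle wells; lower values mean less growth of the strain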
Details: growth OD

Measured: normalized growth

Clc1ccc(C(c2ccc(Cl)cc2)C(Cl)(Cl)Cl)cc1
inactive: S. cerevisiae deletion strains, locus YJR043C, strain POL32, hits give low values 0.996 | S. cerevisiae deletion strains, locus YJR075W, strain HOC1, hits give low values 1.01 | S. cerevisiae deletion strains, locus YKL009W, strain mrt4, hits give low values 0.992 | S. cerevisiae deletion strains, locus YKL068W, hits give low values 1.02 | S. cerevisiae deletion strains, locus YKL085W, strain MDH1 (second series), hits give low values 1.01 | S. cerevisiae deletion strains, locus YKL085W, strain MDH1, hits give low values 1.01 | S. cerevisiae deletion strains, locus YKL160W, strain elf1, hits give low values 1.01 | S. cerevisiae deletion strains, locus YKL190W, strain CNB1, hits give low values 0.996 | S. cerevisiae deletion strains, locus YKR001C, strain vps1, hits give low values 0.997 | S. cerevisiae deletion strains, locus YKR026C, strain gcn3, hits give low values 1.01 | S. cerevisiae deletion strains, locus YKR091W, strain srl3, hits give low values 1 | S. cerevisiae deletion strains, locus YLL001W, strain dnm1, hits give low values 1.02 | S. cerevisiae deletion strains, locus YLL026W, hits give low values 1.01 | S. cerevisiae deletion strains, locus YLL041C, strain sdh2, hits give low values 1.01 | S. cerevisiae deletion strains, locus YLR027C, strain aat2, hits give low values 1.01 | S. cerevisiae deletion strains, locus YLR039C, strain RIC1, hits give low values 1.05 | S. cerevisiae deletion strains, locus YLR058C, strain SHM2, hits give low values 1.02 | S. cerevisiae deletion strains, locus YLR102C, strain apc9, hits give low values 0.992 | S. cerevisiae deletion strains, locus YLR221C, strain rsa3, hits give low values 1.01 | S. cerevisiae deletion strains, locus YLR258W, strain gsy2, hits give low values 1.01 | S. cerevisiae deletion strains, locus YLR262C, strain YPT6 (second series), hits give low values 0.985 | S. cerevisiae deletion strains, locus YLR262C, strain YPT6, hits give low values 0.999 | S. cerevisiae deletion strains, locus YLR268W, strain sec22, hits give low values 1 | S. cerevisiae deletion strains, locus YLR320W, strain mms22, hits give low values 0.99 | S. cerevisiae deletion strains, locus YLR330W, strain CHS5, hits give low values 1.02 | S. cerevisiae deletion strains, locus YLR342W, strain FKS1 (second series), hits give low values 1.04 | S. cerevisiae deletion strains, locus YLR342W, strain FKS1, hits give low values 1.01 | S. cerevisiae deletion strains, locus YLR357W, strain rsc2, hits give low values 1.03 | S. cerevisiae deletion strains, locus YLR370C, strain arc18, hits give low values 1.01 | S. cerevisiae deletion strains, locus YLR371W, strain rom2, hits give low values 0.995 | S. cerevisiae deletion strains, locus YLR384C, strain iki3, hits give low values 1 | S. cerevisiae deletion strains, locus YLR418C, strain cdc73, hits give low values 0.984 | S. cerevisiae deletion strains, locus YML016C, strain PPZ1, hits give low values 1.03 | S. cerevisiae deletion strains, locus YML032C, strain rad52, hits give low values 0.992 | S. cerevisiae deletion strains, locus YML120C, strain ndi1, hits give low values 0.997 | S. cerevisiae deletion strains, locus YML124C, strain tub3, hits give low values 1 | S. cerevisiae deletion strains, locus YMR058W, strain fet3, hits give low values 1.01 | S. cerevisiae deletion strains, locus YMR078C, strain ctf18, hits give low values 0.991 | S. cerevisiae deletion strains, locus YMR125W, strain sto1, hits give low values 1.01 | S. cerevisiae deletion strains, locus YMR129W, hits give low values 1.01 | S. cerevisiae deletion strains, locus YMR205C, strain PFK2, hits give low values 0.977 | S. cerevisiae deletion strains, locus YMR223W, strain ubp8, hits give low values 0.991 | S. cerevisiae deletion strains, locus YMR231W, strain pep5, hits give low values 1.01 | S. cerevisiae deletion strains, locus YMR263W, strain SAP30, hits give low values 1.02 | S. cerevisiae deletion strains, locus YMR307W, strain GAS1, hits give low values 0.918 | S. cerevisiae deletion strains, locus YNL067W, strain RPL9B, hits give low values 1.01 | S. cerevisiae deletion strains, locus YNL071W, strain lat1, hits give low values 1.02 | S. cerevisiae deletion strains, locus YNL128W, strain TEP1, hits give low values 1.02 | S. cerevisiae deletion strains, locus YNL153C, strain GIM3, hits give low values 1.02 | S. cerevisiae deletion strains, locus YNL209W, strain ssb2, hits give low values 1 | S. cerevisiae deletion strains, locus YNL233W, strain BNI4, hits give low values 1.01 | S. cerevisiae deletion strains, locus YNL248C, strain rpa49, hits give low values 1 | S. cerevisiae deletion strains, locus YNL250W, strain rad50, hits give low values 1 | S. cerevisiae deletion strains, locus YNL271C, strain bni1, hits give low values 0.997 | S. cerevisiae deletion strains, locus YNL298W, strain CLA4, hits give low values 1.02 | S. cerevisiae deletion strains, locus YNL307C, strain MCK1, hits give low values 0.963 | S. cerevisiae deletion strains, locus YNL322C, strain KRE1 (second series), hits give low values 1.01 | S. cerevisiae deletion strains, locus YNL322C, strain KRE1, hits give low values 1.02 | S. cerevisiae deletion strains, locus YNR049C, strain mso1, hits give low values 1.01 | S. cerevisiae deletion strains, locus YNR052C, strain pop2, hits give low values 0.991 | S. cerevisiae deletion strains, locus YOL006C, strain TOP1, hits give low values 1.02 | S. cerevisiae deletion strains, locus YOL012C, strain htz1 1.14 | S. cerevisiae deletion strains, locus YOL147C, strain pex11, hits give low values 1 | S. cerevisiae deletion strains, locus YOR001W, strain rrp6, hits give low values 1.01 | S. cerevisiae deletion strains, locus YOR061W, strain CKA2, hits give low values 1.01 | S. cerevisiae deletion strains, locus YOR069W, strain VPS5, hits give low values 1.01 | S. cerevisiae deletion strains, locus YOR070C, strain gyp1, hits give low values 1.01 | S. cerevisiae deletion strains, locus YOR080W, strain dia2, hits give low values 1.01 | S. cerevisiae deletion strains, locus YOR083W, strain WHI5, hits give low values 1.01 | S. cerevisiae deletion strains, locus YOR106W, strain vam3, hits give low values 0.988 | S. cerevisiae deletion strains, locus YOR136W, strain idh2, hits give low values 0.99 | S. cerevisiae deletion strains, locus YOR144C, strain elg1, hits give low values 1 | S. cerevisiae deletion strains, locus YOR184W, strain ser1, hits give low values 0.982 | S. cerevisiae deletion strains, locus YOR265W, strain rbl2, hits give low values 1.01 | S. cerevisiae deletion strains, locus YOR270C, strain vph1, hits give low values 1.01 | S. cerevisiae deletion strains, locus YOR290C, strain snf2, hits give low values 1 | S. cerevisiae deletion strains, locus YOR316C, strain cot1, hits give low values 1.01 | S. cerevisiae deletion strains, locus YPL051W, strain arl3, hits give low values 1 | S. cerevisiae deletion strains, locus YPL055C, strain LGE1, hits give low values 0.989 | S. cerevisiae deletion strains, locus YPL078C, strain atp4, hits give low values 1.01 | S. cerevisiae deletion strains, locus YPL106C, strain sse1, hits give low values 1.03 | S. cerevisiae deletion strains, locus YPL240C, strain hsp82, hits give low values 0.999 | S. cerevisiae deletion strains, locus YPL241C, strain CIN2, hits give low values 1.02 | S. cerevisiae deletion strains, locus YPR119W, strain clb2, hits give low values 0.998 | S. cerevisiae deletion strains, locus YPR141C, strain kar3, hits give low values 1.01 | S. cerevisiae deletion strains, locus YPR163C, strain tif3, hits give low values 0.998 | S. cerevisiae deletion strains, locus YPR167C, strain met16, hits give low values 0.997 | S. cerevisiae deletion strains, strain wtn01, hits give low values 0.997 | S. cerevisiae strains, strain wild type, hits give low values 1.01
